Assay results reported in PubChem BioAssay (NCATS).
“And” between values parts separate entries of the source, which are not always exact repeats. Identical values can stand only once. Inconclusive results are not listed. Where a call stands in place of a potency, no number is given. Unmarked numbers belong to inactive results. The source made the active and inactive calls. Calls come from the whole dose curve; as a rule, active = well fitted curve in the direction sought with a large enough effect; inconclusive = small, poorly fitted or top-dose-only effect, or another doubt; inactive = no such curve, though single readings can be large; an effect the other way counts as inactive or inconclusive.

Legend:
MKL-1 = assay: qHTS assay to identify novel small-molecules to repurpose for Merkel cell carcinoma treatment (AID 1296009); settings: MCC and control cell lines, CellTiter-Glo viability, 72 h; series mostly up to 46 µM; note: nearly all actives have a fitted effect of over 60% in size
Procedure, shortened: (§1)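 Cells were incubated with compound for 72 hr at 37 degree celsius before CellTiter-Glo addition. Luminescence was normalized with no-cell wells as full cytotoxicity and DMSO as baseline.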

MKL-2 = assay: as above; settings: MCC and control cell lines, CellTiter-Glo viability, 72 h; series mostly up to 46 µM
Procedure, shortened: as §1

UISO = assay: as above; settings: MCC and control cell lines, CellTiter-Glo viability, 72 h; series mostly up to 46 µM
Procedure, shortened: as §1

WaGa = assay: as above; settings: MCC and control cell lines, CellTiter-Glo viability, 72 h; series mostly up to 46 µM
Procedure, shortened: as §1

C33A = assay: Primary qHTS to identify gynecologic anti-cancer compounds using libraries of approved drugs and bioactive compounds (AID 1345084); settings: Gynecologic cancer cell panel viability, ATPlite luminescence, 48 h; series mostly up to 57.5 µM; note: nearly all actives have a fitted effect of over 55% in size; note: potency is the fitted concentration of half-maximal effect
Procedure, shortened: (§2)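 In this quantitative HTS, cell killing is estimated from loss of ATP-dependent luciferase light. Cells see five compound concentrations over a 48 h exposure.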

CAOV3 = assay: as above; settings: Gynecologic cancer cell panel viability, ATPlite luminescence, 48 h; series mostly up to 57.5 µM
Procedure, shortened: as §2

CASKI = assay: as above; settings: Gynecologic cancer cell panel viability, ATPlite luminescence, 48 h; series mostly up to 57.5 µM
Procedure, shortened: as §2

Es-2 = assay: as above; settings: Gynecologic cancer cell panel viability, ATPlite luminescence, 48 h; series mostly up to 57.5 µM
Procedure, shortened: as §2

HeLa = assay: as above; settings: Gynecologic cancer cell panel viability, ATPlite luminescence, 48 h; series mostly up to 57.5 µM
Procedure, shortened: as §2

Hek293T = assay: as above; settings: Gynecologic cancer cell panel viability, ATPlite luminescence, 48 h, control line for the selectivity index; series mostly up to 57.5 µM
Procedure, shortened: as §2

JEG-3 = assay: as above; settings: Gynecologic cancer cell panel viability, ATPlite luminescence, 48 h; series mostly up to 57.5 µM
Procedure, shortened: as §2

OV90 = assay: as above; settings: Gynecologic cancer cell panel viability, ATPlite luminescence, 48 h; series mostly up to 57.5 µM
Procedure, shortened: as §2

PA-1 = assay: as above; settings: Gynecologic cancer cell panel viability, ATPlite luminescence, 48 h; series mostly up to 57.5 µM
Procedure, shortened: as §2

Tov-21-G = assay: as above; settings: Gynecologic cancer cell panel viability, ATPlite luminescence, 48 h; series mostly up to 57.5 µM
Procedure, shortened: as §2

Tov112D = assay: as above; settings: Gynecologic cancer cell panel viability, ATPlite luminescence, 48 h; series mostly up to 57.5 µM
Procedure, shortened: as §2

[1] = Drug repurposing screens with cells derived from glioblastoma tumor samples (AID 1345199); settings: GBM patient neurospheres viability, ATP luminescence, 48 h; note: nearly all actives have a fitted effect of over 40% in size; note: potency is the fitted concentration of half-maximal effect
Procedure, shortened: (§3)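 Four patient lines of CD133+ GBM neurospheres were screened at several concentrations; hits were retested in those lines plus three slower-growing GBM lines, using 48-hour treatment and ATP-based viability.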

astro = assay: as above; settings: viability, ATP luminescence, 48 h; series mostly up to 45.9 µM
Procedure, shortened: as §3

SKOV3 = assay: Primary qHTS to identify gynecologic anti-cancer compounds using libraries of approved drugs and bioactive compounds (AID 1345084); settings: Gynecologic cancer cell panel viability, ATPlite luminescence, 48 h; series mostly up to 57.5 µM; note: nearly all actives have a fitted effect of over 55% in size; note: potency is the fitted concentration of half-maximal effect
Procedure, shortened: as §2

[2] = at 45.9 µM (top of the series), tumour line B
[3] = at 45.9 µM (top of the series), tumour line D
[4] = at 46.1 µM (top of the series), tumour line C
[5] = at 91.6 µM (top of the series), tumour line B
[6] = at 91.6 µM (top of the series), tumour line D
[7] = at 99.2 µM (top of the series), tumour line C

## c1ccc2sc(SN3CCOCC3)nc2c1
MKL-1
  Potency: inactive
MKL-2
  Potency: inactive
UISO
  Potency: inactive
WaGa
  Potency: inactive
C33A
  Potency: inactive
CAOV3
  Potency: inactive
CASKI
  Potency: inactive
Es-2
  Potency: inactive
HeLa
  Potency: inactive
Hek293T
  Potency: inactive
JEG-3
  Potency: inactive
OV90
  Potency: inactive
PA-1
  Potency: inactive
Tov-21-G
  Potency: inactive
Tov112D
  Potency: inactive
[1]; [2]
  activity, negative = cell killing: -16.5%
[1]; [3]
  activity, negative = cell killing: -19.8%
[1]; [4]
  activity, negative = cell killing: -23.9%
astro
  Potency: inactive

## CC1(C)S[C@@H]2[C@H](NC(=O)[C@H](N)c3ccccc3)C(=O)N2[C@H]1C(=O)O
MKL-1
  Potency: inactive
MKL-2
  Potency: inactive
UISO
  Potency: inactive
WaGa
  Potency: inactive
C33A
  Potency: inactive
CAOV3
  Potency: inactive
CASKI
  Potency: inactive
Es-2
  Potency: inactive
HeLa
  Potency: inactive
Hek293T
  Potency: inactive
JEG-3
  Potency: inactive
OV90
  Potency: inactive
PA-1
  Potency: inactive
SKOV3
  Potency: inactive
Tov-21-G
  Potency: inactive
Tov112D
  Potency: inactive
[1]; [2]
  activity, negative = cell killing: -7.71%
[1]; [3]
  activity, negative = cell killing: 10.7%
[1]; [4]
  activity, negative = cell killing: 12.5%
astro
  Potency: inactive

## Cc1ccc(O)c(-n2nc3ccccc3n2)c1
MKL-1
  Potency: inactive
MKL-2
  Potency: inactive
UISO
  Potency: inactive
WaGa
  Potency: inactive
C33A
  Potency: inactive
Es-2
  Potency: inactive
HeLa
  Potency: inactive
Hek293T
  Potency: inactive
JEG-3
  Potency: inactive
OV90
  Potency: 3.55 µM (active)
PA-1
  Potency: inactive
SKOV3
  Potency: inactive
Tov-21-G
  Potency: inactive
Tov112D
  Potency: inactive
[1]; [2]
  activity, negative = cell killing: -17.2%
[1]; [3]
  activity, negative = cell killing: -17.5%
[1]; [4]
  activity, negative = cell killing: -2.87%
astro
  Potency: inactive

## c1ccc(CCNc2nc(-c3ccccc3)cs2)cc1
MKL-1
  Potency: inactive
WaGa
  Potency: inactive
C33A
  Potency: inactive
CAOV3
  Potency: inactive
CASKI
  Potency: inactive
Es-2
  Potency: inactive
HeLa
  Potency: inactive
Hek293T
  Potency: inactive
JEG-3
  Potency: inactive
PA-1
  Potency: inactive
SKOV3
  Potency: inactive
Tov-21-G
  Potency: inactive
Tov112D
  Potency: inactive
[1]; [2]
  activity, negative = cell killing: -22.5%
[1]; tumour line A
  Potency: 14.1 µM (active)

## COc1ccnc2c1CCCCC2S(=O)c1nc2ccccc2[nH]1 (stereo not drawn)
MKL-1
  Potency: inactive
MKL-2
  Potency: inactive
UISO
  Potency: inactive
WaGa
  Potency: inactive
C33A
  Potency: inactive
CASKI
  Potency: inactive
Es-2
  Potency: inactive
HeLa
  Potency: inactive
Hek293T
  Potency: inactive
JEG-3
  Potency: inactive
OV90
  Potency: inactive
PA-1
  Potency: inactive
SKOV3
  Potency: inactive
Tov-21-G
  Potency: inactive
Tov112D
  Potency: inactive

## CC(C)OC(=O)c1cc(C(=O)OC(C)C)cc([N+](=O)[O-])c1
MKL-1
  Potency: inactive
MKL-2
  Potency: inactive
UISO
  Potency: inactive
WaGa
  Potency: inactive
C33A
  Potency: inactive
CAOV3
  Potency: inactive
CASKI
  Potency: inactive
Es-2
  Potency: inactive
HeLa
  Potency: inactive
Hek293T
  Potency: inactive
JEG-3
  Potency: inactive
OV90
  Potency: inactive
PA-1
  Potency: inactive
Tov-21-G
  Potency: inactive
Tov112D
  Potency: inactive
[1]; at 91.6 µM (top of the series), tumour line A
  activity, negative = cell killing: -39.8%
[1]; [5]
  activity, negative = cell killing: -8.41%
[1]; [6]
  activity, negative = cell killing: -19.6%
[1]; [7]
  activity, negative = cell killing: 10.5%
astro
  Potency: inactive

## O=C(CCN1CCN(CCO)CC1)N1c2ccccc2Sc2ccc(C(F)(F)F)cc21
MKL-1
  Potency: inactive
MKL-2
  Potency: inactive
UISO
  Potency: inactive
WaGa
  Potency: inactive
C33A
  Potency: inactive
CASKI
  Potency: inactive
Es-2
  Potency: inactive
HeLa
  Potency: inactive
Hek293T
  Potency: inactive
JEG-3
  Potency: inactive
OV90
  Potency: inactive
PA-1
  Potency: inactive
SKOV3
  Potency: inactive
Tov-21-G
  Potency: inactive
Tov112D
  Potency: inactive
[1]; [2]
  activity, negative = cell killing: -17.6%
[1]; tumour line A
  Potency: 11.2 µM (active)
astro
  Potency: inactive

## O=c1cc(-c2ccccc2)oc2ccccc12
MKL-1
  Potency: inactive
HeLa
  Potency: 15.8 µM (active)
SKOV3
  Potency: 31.6 µM (active)

## Cc1ccc2c(n1)Oc1ccc(C(C)C(=O)OCC(=O)N(C)C)cc1C2 (stereo not drawn)
MKL-1
  Potency: inactive
MKL-2
  Potency: inactive
UISO
  Potency: inactive
WaGa
  Potency: inactive
C33A
  Potency: inactive
CAOV3
  Potency: inactive
CASKI
  Potency: inactive
Es-2
  Potency: inactive
HeLa
  Potency: inactive
Hek293T
  Potency: inactive
JEG-3
  Potency: inactive
OV90
  Potency: inactive
PA-1
  Potency: inactive
SKOV3
  Potency: inactive
Tov-21-G
  Potency: inactive
Tov112D
  Potency: inactive
[1]; [2]
  activity, negative = cell killing: -2.21% and -4.54%
[1]; [3]
  activity, negative = cell killing: -24.2% and -10.3%
[1]; [4]
  activity, negative = cell killing: -14.5% and 2.44%
astro
  Potency: inactive

## NCCO
MKL-1
  Potency: inactive
MKL-2
  Potency: inactive
UISO
  Potency: inactive
WaGa
  Potency: inactive
C33A
  Potency: inactive
CAOV3
  Potency: inactive
CASKI
  Potency: inactive
Es-2
  Potency: inactive
HeLa
  Potency: inactive
Hek293T
  Potency: inactive
JEG-3
  Potency: inactive
OV90
  Potency: inactive
PA-1
  Potency: inactive
Tov-21-G
  Potency: inactive
Tov112D
  Potency: inactive
[1]; [5]
  activity, negative = cell killing: -4.71%
[1]; [6]
  activity, negative = cell killing: -21.3%
[1]; [7]
  activity, negative = cell killing: -29.9%
astro
  Potency: inactive

## CC(N)C(=O)OC(C)(C)Cc1ccc(Cl)cc1 (stereo not drawn)
MKL-1
  Potency: inactive
MKL-2
  Potency: inactive
UISO
  Potency: inactive
WaGa
  Potency: inactive
C33A
  Potency: inactive
CAOV3
  Potency: inactive
CASKI
  Potency: inactive
Es-2
  Potency: inactive
HeLa
  Potency: inactive
JEG-3
  Potency: inactive
OV90
  Potency: inactive
PA-1
  Potency: inactive
SKOV3
  Potency: inactive
Tov-21-G
  Potency: inactive
Tov112D
  Potency: inactive
[1]; [2]
  activity, negative = cell killing: -21.1%
[1]; [3]
  activity, negative = cell killing: -21.2%
[1]; tumour line A
  Potency: 20 µM (active)

## CC(C(=O)O)c1ccc(C(=O)c2ccccc2)s1 (stereo not drawn)
MKL-1
  Potency: inactive
MKL-2
  Potency: inactive
UISO
  Potency: inactive
WaGa
  Potency: inactive
C33A
  Potency: inactive
CAOV3
  Potency: inactive
CASKI
  Potency: inactive
Es-2
  Potency: inactive
HeLa
  Potency: inactive
Hek293T
  Potency: inactive
JEG-3
  Potency: inactive
OV90
  Potency: inactive
PA-1
  Potency: inactive
Tov-21-G
  Potency: inactive
Tov112D
  Potency: inactive
[1]; at 20 µM (top of the series), tumour line C
  activity, negative = cell killing: -11.8%
[1]; at 21.2 µM (top of the series), tumour line B
  activity, negative = cell killing: -9.92%
[1]; at 21.2 µM (top of the series), tumour line D
  activity, negative = cell killing: 4.8%
